The results in this text go back to PubChem BioAssay (Tox21).

SMILES strings stand for the structures. “And” between values parts separate entries of the source, which are not always exact repeats. Equal entries are not always repeated. Results filed as inconclusive are left out. Where a call stands in place of a potency, no number is given. The source made the active and inactive calls. The call rests on the fitted dose curve; in most records, active means well fitted cell-killing curve with a large enough effect in the repeat runs; inconclusive means weak or mixed curves, or effect the other way; inactive means no such curve, though single readings can be large or run the other way. Non-standard residues stand in square brackets, D forms with d. Residues, ends and D or L forms follow the SMILES beside them. pGlu = O=C1CC[C@@H](C(=O)O)N1; Thz = O=C(O)[C@@H]1CSCN1
Potency means the concentration at half of the fitted maximal effect.

The test is described as follows: qHTS assay for identifying genotoxic compounds that show differential cytotoxicity against isogenic chicken DT40 cell lines with known DNA damage response pathways - Rev3 mutant cell line (AID 743014). Further: nearly all actives have a fitted effect of over 55% in size. The settings on record: chicken DT40 Rev3-/- viability, CellTiter-Glo, 40 h; series mostly up to 68.4 µM. The source says:
National Center for Advancing Translational Sciences [NCATS]
NIH Chemical Genomics Center [NCGC]
U.S. Environmental Protection Agency [EPA]
National Institutes of Environmental Health Sciences [NIEHS]
National Toxicology Program [NTP]
U.S. Food and Drug Administration [FDA]
DNA repair pathways play a critical role in cellular homeostasis by repairing DNA damage induced by endogenous processes and xenobiotics. Isogenic chicken DT40 cell lines deficient in different DNA repair pathways can be used to identify genotoxic compounds and aid in characterizing the nature of the DNA damage induced. Two DNA repair-deficient cell lines with disrupted genes, Rad54/Ku70 or Rev3, were used to screen the Tox21 10K compound library. Possible genotoxicity was based on the presence of a significant increase in cytotoxicity in one or more of the DNA repair-deficient cell lines compared to that observed in the parental DNA repair-proficient cell line. CellTiter Glo viability assay (Promega, Madison, WI) was used to measure cell viability in these cells after compound treatment. This assay includes the data from the Rev3 mutant cell line.
Tox21 Assay Protocol Summary:
300 DT40 mutant cells in 5 uL/well were dispensed into white, solid-bottom 1536-well plates using a Multidrop Combi (ThermoFisher Scientific, Waltham, MA) dispenser. After the assay plates were incubated at 37 C/5% CO2 for approximately 0.5 hour, 23 nL of compounds dissolved in DMSO, positive controls or DMSO only was transferred into the assay plate by a pintool work station (Kalypsys, San Diego, CA). The assay plates were incubated at 37 C/5% CO2 for 40 hours. After 5 uL per well of CellTiter-Glo reagent was added into each well of the assay plates, the plates were incubated for 30 min at room temperature and the luminescence intensity of the plates was measured using a ViewLux (PerkinElmer, Shelton, CT) plate reader.
For orientation: Quantitative high-throughput screening tests each substance at several concentrations.
`CCCN(CC)C(CC)C(=O)Nc1c(C)cccc1C` (stereo not given): the Potency result was “inactive”.

For `OCC(O)COc1ccc(Cl)cc1` (stereo not given), the Potency entry is “inactive”.

In the case of `N#Cc1ccc2c(c1)N(CCCN1CCC(O)CC1)c1ccccc1S2`, the Potency was 26.6 µM (active).

As to `CCNC(=O)[C@@H]1CCCN1C(=O)[C@H](CCCN=C(N)N)NC(=O)[C@H](CC(C)C)NC(=O)[C@@H](Cc1c[nH]c2ccccc12)NC(=O)[C@H](Cc1ccc(O)cc1)NC(=O)[C@H](CO)NC(=O)[C@H](Cc1c[nH]c2ccccc12)NC(=O)[C@H](Cc1cnc[nH]1)NC(=O)[C@@H]1CCC(=O)N1`, the Potency is 1.19 µM (active).

As for `O=C1CC[C@@H](C(=O)N2CSC[C@H]2C(=O)O)N1` ([pGlu]-[Thz]-OH), the Potency result is “inactive”.

Take `N[C@@H](C(=O)N[C@@H]1C(=O)N2C(C(=O)O)=C(Cl)CC[C@H]12)c1ccccc1`: the Potency entry is “inactive”.

Turning to `O=C(OC[C@H]1O[C@](O)(COC(=O)c2cccnc2)[C@@H](OC(=O)c2cccnc2)[C@@H]1OC(=O)c1cccnc1)c1cccnc1`, the Potency result was “inactive”.

Consider `Cn1cc(NC(=O)c2cc(NC(=O)c3cc(NC=O)cn3C)cn2C)cc1C(=O)NCCC(=N)N`, for which the Potency entry was “inactive”.

`C[N+]1(C)CCN(CC(O)(c2ccccc2)C2CCCCC2)CC1` (stereo not given): the Potency result is “inactive”.

Regarding `C=C1C(=O)O[C@H]2[C@H]1CC/C(C)=C\CC[C@@]1(C)O[C@@H]21`, the Potency was 2.98 µM (active).

As to `O=C(Nc1ccc(Br)cc1)c1cc(Br)c(Br)s1`, the Potency was 33.5 µM (active).

For the compound `C=C1c2c(Cl)ccc(O)c2C(O)=C2C(=O)[C@]3(O)C(O)=C(C(N)=O)C(=O)[C@@H](N(C)C)[C@@H]3[C@@H](O)[C@H]12`, the Potency entry is “inactive”.

As to `CC1=C(/C=C/C(C)=C/C=C/C(C)=C/C(=O)Oc2c(C)c(C)c3c(c2C)CC[C@@](C)(CCC[C@H](C)CCC[C@H](C)CCCC(C)C)O3)C(C)(C)CCC1`, the Potency result was “inactive”.

Turning to `CC(=O)[C@@]1(O)CC[C@H]2[C@@H]3C=C(Cl)C4=CC(=O)CC[C@]4(C)[C@H]3CC[C@@]21C`, the Potency was 23.7 µM (active).

With `CCCCCCCCCCCCCCCC(=O)OCCC1CCN(CCCN2c3ccccc3Sc3ccc(S(=O)(=O)N(C)C)cc32)CC1`, the Potency entry was “inactive”.

Take `CCN(CC)CCOCCOC(=O)C(CC)(CC)c1ccccc1`: the Potency is 1.88 µM (active).

On to `N[C@@H](C(=O)N[C@@H]1C(=O)N2C(C(=O)O)=C(CSc3cn[nH]n3)CS[C@H]12)c1ccc(O)cc1`, for which the Potency result is “inactive”.

On to `O=C[C@H](O)[C@@H](O)[C@H](O[C@H]1O[C@H](CO)[C@@H](O[C@H]2O[C@H](CO)[C@@H](O)[C@H](O)[C@H]2O)[C@H](O)[C@H]1O)[C@H](O)CO`, for which the Potency entry is “inactive”.

Turning to `O=C(Cn1c(=O)sc2ccc(Cl)cc21)N1CCN(CCO)CC1`, the Potency result was “inactive”.

`CC1(O)CCC(C(C)(C)O)CC1` (stereo not given): the Potency result is “inactive”.

Regarding `CC(=O)OCC(=O)[C@@]12OC3(CCCC3)O[C@@H]1C[C@H]1[C@@H]3CCC4=CC(=O)C=C[C@]4(C)[C@@]3(F)[C@@H](O)C[C@@]12C`, the Potency entry was “inactive”.

`CCCc1ccc(C(=O)O)cc1`: the Potency result is “inactive”.

Turning to `COC(=O)C1=C(C#N)NC(C)=C(C(=O)OC(C)C)C1c1cccc([N+](=O)[O-])c1` (stereo not given), the Potency was 23.7 µM (active).

In the case of `CCN(CC)CCOC(=O)c1ccc(N)cc1Cl`, the Potency result is “inactive”.

Turning to `N=C(N)c1ccc(OCCCOc2ccc(C(=N)N)cc2Br)c(Br)c1`, the Potency was 8.41 µM (active).

Regarding `Cc1cccc(C)c1N(CCCc1cccnc1)C(=O)C(C)N` (stereo not given), the Potency result is “inactive”.

For `CCN(CC)c1ccc(C(=C2C=CC(=[N+](CC)CC)C=C2)c2ccccc2)cc1`, the Potency was 0.106 µM (active).

Take `C=C(NC(=O)C(=C)NC(=O)c1csc(C2=N[C@@H]3c4csc(n4)[C@H]4NC(=O)c5csc(n5)[C@H]([C@](C)(O)[C@@H](C)O)NC(=O)[C@H]5CSC(=N5)C(=CC)NC(=O)C([C@@H](C)O)NC(=O)c5csc(n5)[C@]3(CC2)NC(=O)[C@H](C)NC(=O)C(=C)NC(=O)[C@H](C)NC(=O)C([C@@H](C)CC)NC2C=Cc3c([C@H](C)O)cc(nc3C2O)C(=O)O[C@@H]4C)n1)C(N)=O` (stereo not given in full): the Potency is 3.2 µM (active).

Regarding `OC(CN1CCCCC1)c1cc(-c2ccccc2)on1` (stereo not given), the Potency result was “inactive”.

Consider `CS(=O)(=O)OCCCNCCCOS(C)(=O)=O`, for which the Potency entry was “inactive”.

In the case of `CCC(C)[C@H]1O[C@]2(C=C[C@@H]1C)C[C@@H]1C[C@@H](C/C=C(\C)[C@@H](O[C@H]3C[C@H](OC)[C@@H](O[C@H]4C[C@H](OC)[C@H](NC(C)=O)[C@H](C)O4)[C@H](C)O3)[C@@H](C)/C=C/C=C3\CO[C@@H]4[C@H](O)C(C)=C[C@@H](C(=O)O1)[C@]34O)O2` (stereo not given in full), the Potency was 1.33 µM (active) and 2.98 µM (active).

In the case of `C/C1=C2N=C(/C=C3N=C(/C(C)=C4\[N-][C@@](C)([C@@H]5N=C1[C@](C)(CCC(=O)NCC(C)OP(=O)(O)O[C@H]1[C@@H](O)[C@@H](n6cnc7cc(C)c(C)cc76)O[C@@H]1CO)[C@H]5CC(N)=O)[C@@](C)(CC(N)=O)[C@@H]4CCC(N)=O)[C@@](C)(CC(N)=O)[C@@H]\3CCC(N)=O)C(C)(C)[C@@H]/2CCC(N)=O.CC(=O)O.[Co]` (stereo not given in full), the Potency result was “inactive”.

As for `CCC(=O)NS(=O)(=O)c1ccc(-c2c(-c3ccccc3)noc2C)cc1`, the Potency entry was “inactive”.

For `CN1c2cc(O)c(N=NC(N)=O)cc2CC1S(=O)(=O)O` (stereo not given), the Potency result was “inactive”.

`CCCCCCCCCCCCCCCCCC(=O)OC[C@@H](O)[C@H]1OC[C@H](O)[C@H]1O`: the Potency entry was “inactive”.

Consider `Cc1ncc(C[n+]2csc(CCOP(=O)(O)OP(=O)(O)O)c2C)c(N)n1`, for which the Potency entry is “inactive”.

For `CCCCCCCCCCCCCCCC(=O)OC[C@@H](NC(=O)C(Cl)Cl)[C@H](O)c1ccc([N+](=O)[O-])cc1`, the Potency result is “inactive”.

On to `CO[C@H]1[C@@H](O)[C@H](N)[C@@H](O[C@H]2O[C@H]([C@H](C)N)CC[C@H]2N)[C@H](O)[C@@H]1N(C)C(=O)CN`, for which the Potency result is “inactive”.

For the compound `CCCC1C(=O)N2C(N(C)C)=Nc3ccc(C)cc3N2C1=O` (stereo not given), the Potency result was “inactive”.

Consider `CO/N=C(\C(=O)N[C@@H]1C(=O)N2C(C(=O)O)=C(CSC(=O)c3ccco3)CS[C@H]12)c1csc(N)n1`, for which the Potency entry was “inactive”.
